Assay outcomes deposited in PubChem BioAssay by several laboratories.
CYP2C9 activ – CYP2C9 (human) activation. P11712. recombinant CYP2C9, luciferin-H conversion, luminescence; stronger effect = higher value; factor 1 = untreated enzyme, 0 = blocked. activation factor at 5 µM. hit rate 1.4% among 96,000;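 active = activation factor of 2 or more for CYP2C9 at a 5 µM dose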;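 also: 0 = sulfaphenazole-blocked wells and 1 = vehicle-only wells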
CYP2C9 inh – blocks human cytochrome P450 2C9. P11712. CYP2C9 Supersomes, luciferin-H conversion, luminescence. inhibition, % at 5 µM. hit rate 20% among 96,000;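 active = blocking of liver enzyme CYP2C9 beyond about 50% at 5 µM, limit read from the data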
CYP2C19 act – cytochrome P450 2C19 (human) activation; activation factor at 5 µM; 96,000 tested, under 10 active; recombinant CYP2C19, luciferin-H EGE luminescence; stronger effect = higher value; 0 = fully inhibited enzyme, 1 = untreated enzyme;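 active = activation factor of at least 2 at 5 µM in the primary screen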;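 also: 0 = wells with 2.5 mM tranylcypromine and 1 = vehicle-only wells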
Cav32 inh – inhibitors of human Cav3.2 T-type calcium channel | O95180 | Cav3.2-expressing cells, Fluo-4 calcium fluorescence FDSS; stronger effect = lower value | B-score at 10 µM | hit rate 4% among 100,000 | AID 449739;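 active = single-dose well whose peak fluorescence ratio is a statistical outlier from its plate by either plate-standardised score or position-corrected B-score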
CYP2C19 inhib – inhibitors of human CYP2C19 | hit rate 21% among 96,000 | P33261 | inhibition, % at 5 µM | CYP2C19 Supersomes, luciferin-H EGE luminescence, 30 min;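 active = CYP2C19 inhibition above a set limit at 5 µM in the primary screen, cut at about 50% in these data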;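 also: plate controls were negative control wells for no effect and 2.5 mM tranylcypromine positive control for full effect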
* marks the source's active call; other numbers are inactive results; nt = no result given. An excerpt weighted towards active compounds, which were near 27% of everything screened.

SMILES	CYP2C9 activ	CYP2C9 inh	CYP2C19 act	Cav32 inh	CYP2C19 inhib
Clc1ccc(CSc2nccn2Cc2ccccc2)cc1	1.1	-9	0.1	-5*	93*
COc1cccc(NC(=O)CCc2nc(-c3ccccc3F)no2)c1	0.4	60*	0.7	-0.22	26
CSc1nc(C)cc(SCC(=O)Nc2ccc(Cl)cc2Cl)n1	nt	nt	nt	-1.7	nt
COCCn1c(SCC(=O)NCc2ccco2)nnc1C(C)C	nt	nt	nt	-0.61	nt
Clc1ccc(OCc2nnc(SCc3nnc(-c4ccccc4)o3)o2)c(Cl)c1	0.7	32	0.1	-6.1*	92*
CCCn1c(Cc2ccccc2)n[nH]c1=S	1.1	-5	0.8	0.34	16
COC(=O)c1cc(S(=O)(=O)N2CCOCC2)ccc1Sc1ccccc1N	0.6	37	0.9	0.3	5
CCC1CCCCN1C(=O)CSc1nnc(-c2ccc3c(c2)OCCO3)o1 (centres undefined)	0.2	80*	0	nt	99*
N#Cc1ccccc1CSc1nc2ncc(Br)cc2[nH]1	0.7	33	0.6	-0.35	36
O=C(CCn1c(=O)c2ccccc2n(Cc2cccnc2)c1=O)NCc1ccc2c(c1)OCO2	0.3	69*	0.2	2.9	77*
CC(=O)OC1COC(N2CCc3cc([N+](=O)[O-])ccc32)C(OC(C)=O)C1OC(C)=O (centres undefined)	0.2	81*	0.3	0.2	72*
COc1cccc(NC(=O)CSc2nc3n[nH]c(C)c3c(=N)n2-c2cccc(OC)c2)c1	0.2	80*	0.1	0.47	88*
COCCn1c(=O)c2c(nc3n2CCN3c2ccc(C)cc2)n(C)c1=O	1	0	1	0.19	1
COc1ccc(-n2c(C)cc(C(=O)Cn3nnc4ccccc4c3=O)c2C)cc1	0.2	83*	0.4	-1.9	60*
O=C(CSc1nnc(-c2ccc(OC(F)F)cc2)o1)NC(=O)NCc1ccco1	1	-3	1.1	-0.23	-13
CCOc1ccc(OCC)c(NC(=O)C2CCCN(S(=O)(=O)c3c(C)noc3C)C2)c1 (centres undefined)	0.9	8	0.9	0.09	6
COC(=O)c1ccccc1NC(=O)Cn1c(CCC(=O)O)ccc1-c1cccs1	0.7	33	0.5	2.1	53*
COc1ccc(Cc2nnc(-c3ccc(F)cc3)o2)cc1OC	1	0	0.6	0.65	38
O=C(COC(=O)CC12CC3CC(CC(Br)(C3)C1)C2)NC(=O)NCc1ccco1	0.4	64*	0.5	-1.9	46
N#Cc1cnn(-c2ncnc3sc4c(c23)CCCC4)c1N	0.1	89*	0.6	-0.06	39
CSc1nsc(SCC(=O)Nc2ccc(C(C)=O)cc2)n1	0.4	57*	0.5	-2	50
O=C1CC(c2ccco2)Cc2nc(Nc3ccc(F)cc3)ncc21 (centres undefined)	0.4	59*	0.4	1.1	56*
CC1(C)CC(C#N)(N2CCOCC2)CCO1 (centres undefined)	1.1	-12	0.9	0.23	10
CC1CN=C(N(C(=O)Nc2ccccc2)C(C)C)S1 (centres undefined)	nt	nt	nt	-0.3	nt
O=c1c(Cl)c(N2CCN(S(=O)(=O)c3ccc(F)cc3)CC2)cnn1-c1cccc(Cl)c1	0.8	19	0.9	0.71	11
SMILES	CYP2C9 activ	CYP2C9 inh	CYP2C19 act	Cav32 inh	CYP2C19 inhib
O=C(CCN1C(=O)COc2ccccc21)NCCN1CCN(c2cccc(Cl)c2)CC1	1	2	0.9	0.17	14
CCCCOc1ccc(-c2cc(C(=O)NNC(=S)NCC)c3ccccc3n2)cc1	0.8	22	0.8	0.15	20
O=C(NCc1ccc(N2CCCC2=O)cc1)Nc1ccccc1	0.7	34	0.8	1.4	21
COc1ccccc1-c1nc(C#N)c(N2CCN(c3ccccc3)CC2)o1	1	0	0.2	-0.56	80*
CCC(C)[C@H](NC(=O)NCC1CCCO1)C(=O)OC (some centres undefined)	1.1	-12	1.1	0.44	-14
CCOC(=O)c1nnn(-c2nonc2N)c1-c1ccc(C)cc1	0.7	30	0.6	-0.34	40
COCc1cc(C)nc(N2CCNCC2)c1C#N	1.1	-15	1.1	0.55	-9
CC1Cc2cc(/C(O)=C3/C(=O)C(=O)N(CC4CCCO4)C3c3ccco3)ccc2O1 (centres undefined)	1.1	-10	1.2	nt	-19
COc1ccc(-c2nc(S(=O)(=O)c3ccc(C)cc3)c(N3CCCC3)o2)cc1	1	-1	0.9	-0.089	14
O=C(NCc1ccc(C(F)(F)F)cc1)C12CN(Cc3ccccc3)CC1C(c1cccc([N+](=O)[O-])c1)=NO2 (centres undefined)	0.5	45	0.5	-3.2*	47
Brc1ccc2nc(CSc3ncn[nH]3)cn2c1	1.1	-10	0.5	-0.12	52*
c1ccc(-c2nnc(CN3CCCc4ccccc43)o2)cc1	0.2	76*	0.2	nt	78*
Cc1cnc(NC(=O)COc2ccccc2Cl)s1	0.9	12	0.8	-0.49	20
CC(C)CCN1CC(O)=C(c2nc3ccccc3[nH]2)C1=N	0.4	60*	0.3	-0.73	68*
O=C(CC1Oc2ccccc2NC1=O)NCCCN1CCN(C2CCCCC2)CC1 (centres undefined)	nt	nt	nt	0.52	nt
CCCCCCNS(=O)(=O)c1ccc(OC)c(OC)c1	2.3*	-135	0.1	-1.6	85*
COc1cc(C2C=C(C34CC5CC(CC(C5)C3)C4)NC(=S)N2)cc(OC)c1OC (centres undefined)	0.5	54*	0.5	-0.31	49
COc1cccc(NS(=O)(=O)c2nc3nc(C)cc(C)n3n2)c1	1.1	-7	1	0.73	-4
COc1ccc(-n2c(SCC(=O)Nc3ccc4c(c3)OCO4)nc3c(c2=O)SCC3)cc1	0.4	58*	0.6	0.48	41
O=C(OCCNc1ncc(C(F)(F)F)cc1Cl)c1ccc(S(=O)(=O)N2CCOCC2)cc1	0.7	27	0.3	-0.56	69*
COCCNC(=O)COc1ccc(Br)cc1Cl	1	3	0.6	0.41	40
Cc1cc(=O)[nH]c(-c2ccccc2)n1	0.9	5	1	0.57	2
CC(C(=O)N/N=C/c1ccc(N(C)C)c(Br)c1)N(c1ccccc1)S(C)(=O)=O (centres undefined)	0.6	43	0.7	-6*	26
CC(C)COc1ccc(-c2nnc(-c3ccncc3)o2)cc1	0.6	42	0.2	-1.1	78*
CCNc1nc(N)nc(Oc2ccc(OCc3ccccc3)nn2)n1	0.9	7	0.2	0.16	76*
CCCCn1cnc2c(cnn2-c2ccc(Cl)cc2)c1=O	nt	nt	nt	-0.94	nt
O=C(Nc1ccc(Cl)c(Cl)c1)OCCNC(=O)c1cccc(Cl)c1	0.6	41	1	-0.27	2
CCC(=O)NC(=S)Nc1cccc(NC(=O)c2ccc(Cl)cc2Cl)c1	1	-5	0.9	0.18	9
CCN(CC)CCOc1ncnc2c1oc1ccccc12	0.6	43	0.3	0.69	66*
CCCCCNc1c(C(=O)OCC)c(=O)[nH]c2ccccc12	0.8	22	0.9	-0.34	9
